Laboratory results reported in PubChem BioAssay (EPA / NIEHS).
Some structures have more than one record in an assay (separate samples or runs), and their calls can disagree. Active and inactive are the calls of the source. How the source made its calls: active means hit-call score of the fitted dose curve at least 0.9, where 1 is the maximum; inactive means score below 0.9.

Assay: CEETOX_H295R_MTT_cell_viability: Viability Assessment in the CeeTox HT-H295R MTT Assay (AID 2283718);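 on AC50: curve fitted both ways so AC50 may mark viability loss or gain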
Description: CEETOX_H295R is a cell-based, multiplexed-readout assay that uses H295R, a human adrenal gland cell line, with measurements taken at 48 hours after chemical dosing in a 96-well plate.CEETOX_H295R_MTT_cell_viability is one of 23 assay component(s) measured or calculated from the CEETOX_H295R assay. It is designed to make measurements of cell number, a form of viability reporter, as detected with […] signals by MTT cytotoxicity assay technology.The assay component endpoint CEETOX_H295R_MTT_cell_viability was analyzed with bidirectional fitting relation to DMSO as the negative control and baseline of activity. Using a type of viability reporter in the MTT cytotoxicity assay, gain or loss-of-signal activity can be used to monitor cellular processes to understand changes in proliferation. To generalize the intended target to other relatable targets, this assay endpoint is annotated to cell cycle, where the subfamily is proliferation.
Cell culture and media preparation procedures were conducted in accordance with OECD Test No. 456 guidelines, with minor modifications. H295R cells (ATCC CRL-2128) were expanded for 5 passages and frozen in batches in liquid nitrogen. Prior to the steroidogenesis assay, H295R cells were thawed and passed at least 4 times. The maximum passage was 10. Cells were maintained in a 1:1 mixture of DMEM/F12 supplemented with 5ml/L ITS+ Premix (BD Bioscience) and 12.5 ml/L Nu-Serum (BD Bioscience). After seeding cells into 96-well plates at 50-60% confluency, cells were allowed to adhere overnight. Prior to chemical testing, culture medium was replaced with 175 uL medium containing 10 uM forskolin to stimulate steroidogenesis for 48 hours. Following prestimulation, forskolin medium was replaced with medium containing test chemical solubilized in DMSO (ensuring a final concentration of 0.1% DMSO). Test chemicals were incubated for 48 hours, then the medium was removed and split into 2 vials containing approximately 75uL each, and stored at -80 C prior to hormone analysis. For steroid quantification, media samples were shipped to OpAns, LLC (Durham, NC) on dry ice, and samples were thawed to room temperature prior to liquid-liquid extraction. Steroid hormones were extracted from media samples using methyl tertbutyl ether (MTBE). An extra derivatization with dansyl chloride was included for estrogen (estrone and estradiol) detection only. Steroid hormones were separated by HPLC, eluted using a reverse phase C18 gradient with electrospray positive ionization, followed by quantification by tandem mass spectrometry (MS/MS). Data were acquired on a MassHunter Workstation Acquisition version B03.01 (Agilent Technologies, Inc.) and processed using MassHunter Quantitative Analysis for QQQ. Accuracy was determined for each hormone analyte from 3 standards to determine upper and lower limits of quantification (ULOQ and LLOQ, respectively) using a 7-point standard curve. Precision and accuracy of the extraction and quantification methods were calculated as the percent relative standard deviation (%RSD) of the spiked standards and percent spiked standard recovered, respectively. The goal was to achieve 100% accuracy (i.e., recover all spiked-in standard at quantification with minimal loss during run time) and good precision (i.e., have %RSD <15% to ensure reproducibility). Test medium was removed following chemical exposure, and cell viability was evaluated in the same wells by MTT. MTT procedures were as follows: after removal of test medium, 500 uL of 0.5 mg/ml of 3-[4,5-dimethylthiazol-2-y]2,5-diphenyltetrazoliumbromide solution was added to the cells. Following a 4-hour incubation at 37 C and 5% CO2 to allow formazan-crystal formation, the MTT solution was removed and blue formazan salt crystals were solubilized using 500uL anhydrous isopropanol with shaking for 20 minutes. Absorbance was read at 570 and 650nm using a Packard Fusion microplate reader. […]
In the case of `NS(=O)(=O)C(F)(F)C(F)(F)C(F)(F)C(F)(F)C(F)(F)C(F)(F)C(F)(F)C(F)(F)F`, the outcome is reported as “inactive”. For `CC#Cc1cc(C)nc(Nc2ccccc2)n1`, the outcome was “inactive”. For `CCCCCCCCOC(=O)c1ccccc1C(=O)OCCCCCCCC`, the outcome was “inactive”. For `CCOP(=S)(OCC)SCSC(C)(C)C`, the outcome was “inactive”. For `Cc1cc2c3c(c1)C(c1ccccc1)=N[C@@H](NC(=O)c1ccncc1)C(=O)N3CC2`, the outcome was “inactive”. For `ClC1=C(Cl)[C@]2(Cl)[C@@H]3[C@H]4C[C@H]([C@@H]5O[C@H]45)[C@@H]3[C@@]1(Cl)C2(Cl)Cl`, the AC50 was 4.96 µM (active). In the case of `Clc1ccc(C(c2ccccc2Cl)C(Cl)(Cl)Cl)cc1` (stereo not given), the outcome is reported as “inactive”. With `CCNc1nc(NC(C)C)nc(SC)n1` the outcome was “inactive”. In the case of `CCOCCOC(C)=O`, the outcome is reported as “inactive”. With `c1cc2ccc3cccc4ccc(c1)c2c34` the outcome was “inactive”. In the case of `O=C(O)C(F)(F)C(F)(F)C(F)(F)C(F)(F)C(F)(F)C(F)(F)C(F)(F)C(F)(F)C(F)(F)F`, the outcome is reported as “inactive”. In the case of `C[C@]12CCC(=O)C=C1CC[C@@H]1[C@@H]2CC[C@@]2(C)[C@H]1CC[C@]2(C)O`, the outcome is reported as “inactive”. In the case of `CCSC(=O)N(CC)C1CCCCC1`, the outcome is reported as “inactive”. For `N#Cc1ccc(N(CC(N)=O)CC(F)(F)F)cc1C(F)(F)F`, the outcome was “inactive”. For `CCCCCCOC(=O)c1ccccc1C(=O)OCCCCCC`, the AC50 was 25.5 µM (active) and the outcome was “inactive”. In the case of `CC1=C2C[C@H]3[C@@H](CC=C4C[C@@H](O)CC[C@@]43C)[C@@H]2CC[C@]12O[C@@H]1C[C@H](C)CN[C@H]1[C@H]2C`, the outcome is reported as “inactive”. In the case of `Cc1ccccc1CO[C@@H]1C[C@@]2(C(C)C)CC[C@]1(C)O2`, the outcome is reported as “inactive”. In the case of `C[C@]12CCC(=O)C=C1CC[C@@H]1[C@@H]2CC[C@]2(C)C(=O)CC[C@@H]12`, the outcome is reported as “inactive”. In the case of `Cc1cccc(C)c1N`, the outcome is reported as “inactive”. With `Oc1c(Cl)c(Cl)c(Cl)c(Cl)c1Cl` the outcome was “inactive”. In the case of `Cc1cc(O)ccc1Cl`, the outcome is reported as “inactive”. In the case of `Cc1ccc(O)c(C)c1`, the outcome is reported as “inactive”. With `CCC(=O)O[C@H]1CC[C@H]2[C@@H]3CCC4=CC(=O)CC[C@]4(C)[C@H]3CC[C@]12C` the AC50 was 82 µM (active). In the case of `CCC(C)(CC)c1cc(NC(=O)c2c(OC)cccc2OC)on1`, the AC50 is reported as 43 µM (active). With `Cc1cc(-c2ccc(N)c(C)c2)ccc1N` the outcome was “inactive”. In the case of `Oc1ccc(Cl)cc1Cl`, the outcome is reported as “inactive”. In the case of `C=CC(N)=O`, the outcome is reported as “inactive”. With `O=C(NC(=O)c1c(F)cccc1F)Nc1cc(Cl)c(OC(F)(F)C(F)F)c(Cl)c1` the outcome was “inactive”. For `Nc1ccc(-c2ccc(N)cc2)cc1`, the outcome was “inactive”.
